These results are taken from PubChem BioAssay.

Assay [1] deals with Aerobactin synthetase IucA (Klebsiella pneumoniae). Put plainly: inhibition of K. pneumoniae IucA enzyme – biochemical, Tocris library, absorbance (AID 1345561).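 Note: 100% = enzyme without compound and 0% = no enzyme.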 Conditions: purified IucA enzyme assay, absorbance (OD) read-out; stronger effect = lower value;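 tested at 8 µM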.
A short description of assay [2]: viability loss with induced miR-34 in A549 – imaging, A549 dox-inducible miR-34, nuclei and caspase counts, primary screen (AID 1347080;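 active = compounds whose cell count with miR-34 switched on is under 0.7 times the count with it off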). As to conditions: A549 miR-34 inducible, Hoechst nuclei count, 48 h.
Assay [3] in a line: galactose survival enhancers in mitochondrial complex I cybrids – cell-based, galactose medium, ATP luminescence, primary screen (AID 1645843;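 active = z-score of at least 1.8 in each of two replicates, scored against plate mean and spread of sample wells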;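 note: positive z means more ATP and so rescue of galactose-driven cybrid death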). As to conditions: complex I mutant cybrid cells, 72 h, stronger effect = higher value.
A short description of assay [4]: P. berghei load reduction in hepatocytes – cell-based, HepG2, luciferase luminescence, HepG2 viability, primary screen (AID 624349; in the data active = parasite load remaining mostly below about 12%, no sharp cut-off; inactive = mostly above about 10%;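 note: 100% = mean of DMSO negative control wells on the same plate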). As to conditions: P. berghei liver stage in HepG2, luciferase luminescence, concentration not given here; parasite load remaining: stronger effect = lower value; viability: measured here: HepG2 viability without parasites.
A short description of assay [5]: growth inhibition, single agent or in combination, cell-based, chromothripsis tumors, cisplatin or BGB combos (AID 1671449; in the data active = inhibition above about 80%;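 note: cells exposed for 96 hours; 0% = vehicle DMSO and 100% = killing by high DMSO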). Conditions: LFS_MB_P medulloblastoma cells.
Assay [6] is described as follows: growth inhibition, single agent and combos, cell-based, chromothripsis tumors, cisplatin or BGB combos (AID 1671450; in the data active = inhibition above about 80%;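 note: cells exposed to compound for four days; 0% = vehicle DMSO and 100% = cell killing by high DMSO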). Conditions: HDN33 neuroblastoma cells, stronger effect = higher value.
Assay [7] is described as follows: growth inhibition, single agents and combos, ICB984, cell-based, cisplatin or BGB combos, synergistic combos for chromothripsis tumors (AID 1671451).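 Note: cells exposed for 96 hours before readout; 0% = vehicle DMSO and 100% = killing by high DMSO.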 As to conditions: ICB984 medulloblastoma cells, drug combinations, stronger effect = higher value.
A short description of assay [8]: growth inhibition, single agents and combos, HTB85, cell-based, BGB or cisplatin IC20 combos, synergistic combos for chromothripsis tumors (AID 1671453; in the data active = inhibition above about 80%;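 note: cells exposed for 96 hours before readout; 0% = vehicle DMSO and 100% = high DMSO killing control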). Conditions: HTB85 osteosarcoma cells, drug combinations, stronger effect = higher value.
The mark [9] stands for this setting: stronger effect = lower value, cell number ratio, induced over uninduced.
Where [10] appears, read: measured here: relative caspase fold change +Dox/-Dox.
[11] abbreviates: measured here: total cells with miR-34 induction, stronger effect = lower value.
Setting [12] is: measured here: total cells without miR-34 induction.

Calls of active or inactive are those of the source. Unless noted, the rule behind the calls is not given here.

Broadly, the remaining activity is the signal under treatment as a percentage of the control signal. In the case of `COc1cc(OC)c(C(=O)CCCCN2CCC3(CC2)NC(=O)NC3=O)cc1NS(=O)(=O)c1ccc(C(F)(F)F)cc1`, in assay [1], the remaining activity is 118% (inactive). The fold change is 0.962 (inactive) in assay [2] (setting [9]) and 0.689 in assay [2] (setting [10]). Moreover, the values for the cell count in assay [2] (setting [11]) and in assay [2] (setting [12]) were 8560 and 8900, respectively. For the same molecule, in assay [3], the z-score is -0.165 (inactive).

On to `COc1cc2c(cc1C(F)(F)F)N(C(=O)Nc1cc(F)cc(-c3cccnc3)c1)CC2`, for which the remaining activity in assay [1] was 97.1% (inactive). The fold change is 0.848 (inactive) in assay [2] (setting [9]) and 0.948 in assay [2] (setting [10]). Also, the figures for the cell count in assay [2] (setting [11]) and in assay [2] (setting [12]) were 5790 and 6820, respectively. In addition, the z-score in assay [3] is -0.61 (inactive).

`COc1ccc2[nH]c(I)c(CCNC(C)=O)c2c1`: the remaining activity in assay [1] was 98.4% (inactive). Besides, the fold change in assay [2] (setting [9]) was 0.928 (inactive); in assay [2] (setting [10]) it was 0.922. Moreover, the results for the cell count in assay [2] (setting [11]) and in assay [2] (setting [12]) were 8770 and 9460, respectively. Also, the z-score in assay [3] is 0.09 (inactive).

Turning to `N#C/C(=C\c1ccc(O)c(O)c1)C(N)=O`, the remaining activity in assay [1] is 122% (inactive). In addition, the figures for the fold change in assay [2] (setting [9]) and in assay [2] (setting [10]) were 0.887 (inactive) and 1.74, respectively. Also, the cell count came out at 9080 in assay [2] (setting [11]) and 10200 in assay [2] (setting [12]). For the same molecule, the z-score in assay [3] was -0.47 (inactive).

With `Cc1cccc(C)c1NC(=O)C[N+](C)(C)C`, in assay [1], the remaining activity is 109% (inactive). Besides, the fold change in assay [2] (setting [9]) was 1 (inactive); in assay [2] (setting [10]), 0.946. For the same molecule, the cell count in assay [2] (setting [11]) was found to be 9170; in assay [2] (setting [12]) it was 9160. Moreover, the z-score in assay [3] is -0.035 (inactive).

For orientation: viability means a read-out of living cells in per cent, often relative to untreated cells. As for `CCN(CC)CCCCN1c2ccccc2Oc2ccc(Cl)cc21`, the parasite load remaining in assay [4] is 45.6% (inactive). Further, in assay [4], the viability stood at 112%. In addition, the remaining activity in assay [1] is 88.2% (inactive). In addition, the fold change in assay [2] (setting [9]) is 1.24 (inactive); in assay [2] (setting [10]), 0.706. For the same molecule, the cell count stood at 276 in assay [2] (setting [11]) and 224 in assay [2] (setting [12]). Besides, in assay [3], the z-score was -0.7 (inactive).

Regarding `COc1[nH]c2ccc(F)cc2c1C(=O)OCC1CCN(CCNS(C)(=O)=O)CC1`, the remaining activity in assay [1] was 110% (inactive). Also, the results for the fold change in assay [2] (setting [9]) and in assay [2] (setting [10]) were 0.927 (inactive) and 0.654, respectively. Also, the cell count in assay [2] (setting [11]) is 8220; in assay [2] (setting [12]) it was 8880. In addition, the z-score in assay [3] is -0.185 (inactive).

Regarding `CCCN(C/C=C/I)C1CCc2cccc(O)c2C1` (configuration not stated), the remaining activity in assay [1] is 123% (inactive). The fold change in assay [2] (setting [9]) is 0.893 (inactive); in assay [2] (setting [10]), 1.14. Also, the cell count amounted to 8040 in assay [2] (setting [11]) and 9000 in assay [2] (setting [12]). The z-score in assay [3] was -0.945 (inactive).

For `O=C1NC(=O)c2cc(Nc3ccc(F)cc3)c(Nc3ccc(F)cc3)cc21`, the parasite load remaining in assay [4] is 41.4% (inactive). Also, in assay [4], the viability was found to be 70.7%. Moreover, the remaining activity in assay [1] is 103% (inactive). The values for the fold change in assay [2] (setting [9]) and in assay [2] (setting [10]) were 1.25 (inactive) and 0.934, respectively. Also, the cell count worked out at 3220 in assay [2] (setting [11]) and 2570 in assay [2] (setting [12]). In addition, the z-score in assay [3] is -0.645 (inactive).

Take `Cc1c(CC(C)(C)C(=O)O)n(Cc2ccc(Cl)cc2)c2ccc(F)cc12`: the remaining activity in assay [1] was 112% (inactive). In addition, the fold change was 0.952 (inactive) in assay [2] (setting [9]) and 0.72 in assay [2] (setting [10]). Also, the cell count in assay [2] (setting [11]) was 8220; in assay [2] (setting [12]), 8630. Also, the z-score in assay [3] is 0.1 (inactive).

Take `CC(C)NCCN(C(C)C)S(=O)(=O)c1ccc(Cl)cc1Cl`: in assay [1], the remaining activity was 113% (inactive). The fold change in assay [2] (setting [9]) is 0.946 (inactive); in assay [2] (setting [10]), 1.35. The cell count in assay [2] (setting [11]) was found to be 9040; in assay [2] (setting [12]), 9560. The z-score in assay [3] is -0.215 (inactive).

As for `O=C(O)CCC/C=C\C[C@@H]1CO[C@H](C(F)(F)F)O[C@@H]1c1ccccc1O`, the remaining activity in assay [1] is 111% (inactive). Besides, the fold change was 0.924 (inactive) in assay [2] (setting [9]) and 0.777 in assay [2] (setting [10]). Besides, the cell count in assay [2] (setting [11]) stood at 7790; in assay [2] (setting [12]), 8430. In addition, in assay [3], the z-score was 0.14 (inactive).

On to `COC(=O)C1=C(C)NC(C)=C(C(=O)OCCCN2CCC(c3ccccc3)(c3ccccc3)CC2)[C@@H]1c1cccc([N+](=O)[O-])c1`, for which the remaining activity in assay [1] was 109% (inactive). The fold change was 1.06 (inactive) in assay [2] (setting [9]) and 1.28 in assay [2] (setting [10]). In addition, the cell count in assay [2] (setting [11]) is 310; in assay [2] (setting [12]), 292. In assay [3], the z-score is -0.83 (inactive).

Take `C#CCN1C(C)=C(C(=O)OC)C(c2cccc([N+](=O)[O-])c2)C(C(=O)OCC)=C1C` (configuration not stated): the remaining activity in assay [1] is 122% (inactive). Moreover, the figures for the fold change in assay [2] (setting [9]) and in assay [2] (setting [10]) were 0.951 (inactive) and 0.816, respectively. The cell count worked out at 7120 in assay [2] (setting [11]) and 7490 in assay [2] (setting [12]). Further, in assay [3], the z-score was -0.3 (inactive).

For `CC[C@H](CO)Nc1nc(NCc2ccc(-c3ccccn3)cc2)c2ncn(C(C)C)c2n1`, the parasite load remaining in assay [4] was 135% (inactive). The viability in assay [4] came out at 85.7%. Further, the remaining activity in assay [1] was 108% (inactive). The fold change was 1.16 (inactive) in assay [2] (setting [9]) and 0.699 in assay [2] (setting [10]). The cell count in assay [2] (setting [11]) was found to be 1900; in assay [2] (setting [12]), 1650. The z-score in assay [3] is -0.89 (inactive).

For the molecule `N#C/C(=C\c1ccc(O)c(O)c1)C(=O)NCCCc1ccccc1`, the remaining activity in assay [1] was 98.4% (inactive). The fold change in assay [2] (setting [9]) is 0.871 (inactive); in assay [2] (setting [10]), 1.07. Moreover, the cell count in assay [2] (setting [11]) worked out at 7250; in assay [2] (setting [12]), 8330. Further, the z-score in assay [3] was -0.64 (inactive).

As to `Cc1ccc(NC2=CC(=O)c3sc(C)nc3C2=O)cc1`, in assay [4], the parasite load remaining is 21% (inactive). Besides, the viability in assay [4] was 105%. In assay [1], the remaining activity was 117% (inactive). The fold change is 0.814 (inactive) in assay [2] (setting [9]) and 0.845 in assay [2] (setting [10]). Besides, the cell count in assay [2] (setting [11]) is 1060; in assay [2] (setting [12]) it was 1300. In addition, the z-score in assay [3] was -0.705 (inactive).

A word on the inhibition: it is the change of the read-out against control, counted positive when it falls. For the molecule `COc1cc(C=O)c([N+](=O)[O-])cc1OC`, the remaining activity in assay [1] was 102% (inactive). Further, the fold change in assay [2] (setting [9]) was 0.928 (inactive); in assay [2] (setting [10]), 1.17. The cell count in assay [2] (setting [11]) worked out at 8790; in assay [2] (setting [12]), 9460. Moreover, the z-score in assay [3] is -0.05 (inactive). Also, the inhibition was -16.6% (inactive) in assay [5] (at 0.5 µM, stronger effect = higher value); 9.48% in assay [5] (measured here: combination with BGB IC20, at 0.005 µM); -5.33% in assay [5] (measured here: combination with BGB IC40, at 0.005 µM); 7.41% in assay [5] (measured here: combination with BGB IC40, at 0.05 µM); -18.5% in assay [5] (measured here: combination with cisplatin, at 0.5 µM, stronger effect = higher value); 3.4% in assay [5] (measured here: combination with cisplatin, at 5 µM, stronger effect = higher value). Also, the inhibition in assay [6] (BGB combo, at 5 µM) is -38.7%; in assay [6] (at 0.5 µM), -19.7% (inactive); in assay [6] (cisplatin combo, at 5 µM), -6.74%; in assay [6] (measured here: with BGB IC20 combination, at 0.5 µM) it was -8.97%; in assay [6] (measured here: with cisplatin IC20 combination, at 0.5 µM) it was -29.9%; in assay [6] (single agent, at 5 µM), 0.626%. The inhibition in assay [7] (BGB IC20 combo, at 0.005 µM) is -9.07%; in assay [7] (BGB IC40 combo, at 0.005 µM), -48.2%; in assay [7] (BGB IC40 combo, at 0.05 µM), -39.8%; in assay [7] (at 0.5 µM), -35.2% (inactive); in assay [7] (cisplatin combo, at 0.05 µM), -45.3%; in assay [7] (cisplatin combo, at 0.5 µM) it was -48.6%. Further, the inhibition was -19.2% in assay [7] (cisplatin combo, at 5 µM); -4.36% in assay [7] (measured here: 5 uM single agent, at 5 µM); -19.8% (inactive) in assay [8] (at 0.5 µM); -22.3% in assay [8] (measured here: with BGB IC20, at 0.5 µM); -12.5% in assay [8] (measured here: with BGB IC20, at 5 µM); -24.3% in assay [8] (measured here: with cisplatin IC20, at 0.5 µM). Moreover, the inhibition was -32.4% in assay [8] (measured here: with cisplatin IC20, at 5 µM) and -9.78% in assay [8] (single agent, at 5 µM).
